This is a sample that favours compounds with a hit; in the whole collection about 2.2% have one here.
TDP43 rescue: rescues yeast growth from TDP-43 toxicity | TDP-43 expressing yeast growth rescue, BacTiter-Glo, 24 h | Potency, µM (highest dose often 46.1 µM), for the others: at the highest dose growth rescue (activation), actives largely listed as activators | 1.8% of 410,000 active; further: % of control where 0% means no effect; nearly all actives have a fitted effect of over 50% in size
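Galactose-induced TDP-43 yeast, OD600=0.02, compound pinned; 24 hr, 30 deg C; BacTiter-Glo luminescence for growth. Inhibitors of TDP-43 toxicity read as activators.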
Abeta yeast res: compounds reversing amyloid beta toxicity in yeast | 0.063% of 410,000 active | yeast expressing A-beta42, growth rescue, OD600, 48 h; response scale: 0% DMSO, 100% iron-clioquinol control | Potency, µM (series often up to 46.1 µM), most hits filed as activators | AID 1347071; further: nearly all actives have a fitted effect of over 55% in size
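Growth rescue measured by 600 nm absorbance after 48 h yeast culture at 30 C with compound. Values normalized between DMSO and an equimolar ferric chloride plus clioquinol control.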
Mito fusion yeast: blocks mitochondrial division or promotes mitochondrial fusion; 0.23% of 320,000 active; S. cerevisiae fusion-defective mutant growth rescue, CellTiterGlo 48 h; AID 485298; Potency, µM (titrated, usually from 46.1 µM), for the others: at the top dose growth rescue (activation), actives largely listed as activators; further: % of control where 0% means no effect; nearly all actives have a fitted effect of over 45% in size
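S. cerevisiae fusion-defective temperature-sensitive mutants (e.g. fzo1-1, mgm1-5) grown 48 h at 37C in YPEG (ethanol/glycerol non-fermentable) medium with 23 nl compound per well; growth rescue read as CellTiterGlo luminescence.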
aSyn rescue: alpha-synuclein toxicity inhibition in yeast; Yeast expressing alpha-synuclein, growth rescue, BacTiter-Glo, 24 h; Potency, µM (titrated, usually from 46.1 µM), for the others: top-dose growth rescue (activation), actives largely listed as activators; 0.14% of 370,000 active; further: % of control where 0% means no effect; nearly all actives have a fitted effect of over 65% in size
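Rescue of yeast growth: cells expressing toxic alpha-synuclein, induced in galactose at OD600 0.02, incubated with compound 24 h at 30 C. ATP luminescence quantified growth; inhibitors of toxicity appear as activators.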
FUS yeast rescue: rescues growth of FUS-expressing yeast. S. cerevisiae FUS-expressing, growth rescue, OD600, 24 h. Potency, µM (titrated, usually from 76.6 µM), actives largely listed as activators. 0.24% of 390,000 active;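 further: plate controls were DMSO vehicle for no effect and reference control for full effect; nearly all actives have a fitted effect of over 55% in size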
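Restored growth of FUS-toxic S. cerevisiae, read as 600 nm absorbance after 24 h at 30C in galactose medium (starting OD 0.005). Controls CP55940 and DMSO.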
* hit, by the source's call; i = inactive; u = inconclusive; x = not tested or not shown. The call rests on the fitted dose curve; in most records, active means well fitted curve in the direction sought with a large enough effect; inconclusive means small, poorly fitted or top-dose-only effect, or another doubt; inactive means no such curve, though single readings can be large; an effect the other way counts as inactive or inconclusive. Potency means the concentration at half of the fitted maximal effect.

SMILES | TDP43 rescue | Abeta yeast res | Mito fusion yeast | aSyn rescue | FUS yeast rescue
COc1ccc(C(=O)c2ccccc2)cc1Br | 13µM* | i | 1% | 3% | i
O=C(O)c1nn(CCOc2ccc(Br)cc2)c(=O)c2ccccc12 | 13µM* | i | -11% | 4% | i
CC(C)(C)NC(=O)C(c1ccncc1)n1c(=O)c(-c2cc3ccccc3[nH]2)nc2ccccc21 (configuration not stated) | 23% | i | x | u | u
Cc1ccc2c(CC(=O)NCc3ccccc3)coc2c1C | 20% | u | x | x | i
COc1ccc(N2CCN(C(=O)c3cn(C4CCCC4)c(=O)c4c3c3ccccc3n4C)CC2)cc1 | 20µM* | i | -10% | 14% | u
O=C(Nc1ccccc1)C1Cc2c(-c3ccco3)ccnc2O1 (configuration not stated) | 25µM* | i | x | u | i
C/C(Cl)=C\Cn1c(O)c(N=NC(N)=S)c2ccccc21 | 18µM* | i | -8% | 14% | i
Cc1ccccc1CNC(=O)c1ccc(CN2CC(=O)N3CCCCC3C2=O)cc1 (configuration not stated) | -20% | i | x | x | i
C#CCSc1nc(C)cc(C(=O)OCC)c1C#N | 14µM* | i | 7% | -5% | i
Cc1ccccc1COC(=O)c1cc([N+](=O)[O-])ccc1N1CCOCC1 | 26% | i | 10% | 17% | i
COc1ccc(Cl)cc1S(=O)(=O)Nc1noc2ccccc12 | 10µM* | i | 15% | -13% | i
COc1ccc(C=C(C(C)=O)C(=O)c2ccccc2)cc1 | 20µM* | i | x | u | i
Cc1ccc(Sc2c(O)c3ccccc3n(C)c2=O)cc1 | 3.2µM* | u | 14µM* | 7% | i
CN(C)c1ccc(CNC(=O)C2Cc3c(-c4ccccc4Oc4ccccc4)ccnc3O2)cc1 (configuration not stated) | 9% | i | x | 2% | u
CCCCCCSc1cc(-c2nc3cnccn3c2NCCCC)ccc1OC | 0% | i | x | -64% | u
CNC(=O)NC(=O)CSc1cccc(C(F)(F)F)c1 | 11% | i | -2% | -3% | i
COc1ccc(OC)c(CNCc2c(C(=O)O)n(Cc3cccc(F)c3)c3cc(OC)ccc23)c1 | 9% | i | x | x | i
COc1ccc([C@H]2Cc3cccc(O)c3C(=O)O2)cc1O | 11µM* | i | 10% | 8% | i
CC(NC(=O)c1ccco1)C(=O)O (configuration not stated) | 11% | i | -8% | 2% | i
Cc1noc(C)c1COc1ccc(C(=O)Nc2ncccc2O)cc1 | 4% | i | 6% | -1% | i
CCN(CC)C(=O)C1=C(C)N(CCCN2CCCC2=O)C(=O)C(CC(=O)NC2CCCC2)C1 (configuration not stated) | 16% | i | x | 16% | i
Cc1nn(-c2ccccn2)c2c1-c1nc(N)sc1CC2 | x | x | x | 13µM* | x
CC(=O)N1CCN(c2ncnc3sc(-c4ccccc4)cc23)CC1 | 16% | i | 4% | -3% | i
COc1cc(OC)c(OC)cc1/C=C1\CC(C)C/C(=C\c2cc(OC)c(OC)cc2OC)C1=O (configuration not stated) | 18% | i | 1% | -13% | 25µM*
CN(C)c1ccc(-c2csc(C(O)c3ccccc3)n2)cc1 (configuration not stated) | 24% | i | x | 14% | i
SMILES | TDP43 rescue | Abeta yeast res | Mito fusion yeast | aSyn rescue | FUS yeast rescue
COc1ccc(OCCNc2cc(N3CCOCC3)ccc2[N+](=O)[O-])cc1 | u | i | -4% | 6% | i
Fc1cc(Br)ccc1Nc1c2c(nc3nc(-c4cccs4)nn13)CCCC2 | 20µM* | i | x | x | i
O=C(O)c1ccc(NC(=O)c2cc3c([nH]c2=O)CCCC3=O)cc1 | x | x | x | 11% | x
CCOc1ccc(NS(=O)(=O)c2ccc(-c3cnc(C4CC4)o3)cc2)cc1 | 35µM* | x | -11% | u | u
O=C(Cc1ccc(OCCCc2ccccc2)cc1)NO | x | x | x | 0% | x
O=C(OCC(=O)c1cccc2ccccc12)c1ccc(CO)cc1 | 14µM* | i | 3% | 16% | i

High-throughput results as filed in PubChem.
